# Test results published in PubChem BioAssay AID2284387 (EPA ToxCast).
# Records with an inconclusive call do not appear. Calls of active or inactive are those of the source. Rule for the calls: active = hit-call score of the fitted dose curve at least 0.9, where 1 is the maximum; inconclusive = response in the unintended direction; inactive = score below 0.9.
# Biological target: human Peroxisome Proliferator-activated Receptor delta (PPARd) Agonism, conducted at France lab site, PPARD (gene 5467) (UniProt Q03181)
# Sequence (Q03181 whole entry, looked up): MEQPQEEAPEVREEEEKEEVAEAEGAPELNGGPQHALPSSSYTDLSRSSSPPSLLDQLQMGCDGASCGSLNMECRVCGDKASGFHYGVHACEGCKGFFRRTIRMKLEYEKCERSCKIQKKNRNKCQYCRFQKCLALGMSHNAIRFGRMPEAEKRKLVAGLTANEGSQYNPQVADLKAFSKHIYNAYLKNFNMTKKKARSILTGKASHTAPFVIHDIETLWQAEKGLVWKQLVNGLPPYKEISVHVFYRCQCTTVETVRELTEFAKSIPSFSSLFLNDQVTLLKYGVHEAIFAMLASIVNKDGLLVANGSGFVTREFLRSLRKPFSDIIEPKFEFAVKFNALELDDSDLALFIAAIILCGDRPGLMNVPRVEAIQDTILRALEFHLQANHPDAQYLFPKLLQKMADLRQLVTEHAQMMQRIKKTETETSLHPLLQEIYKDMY
# Experiment: ERF_FR_NR_COA_hPPARD: Eurofins (ERF) Nuclear Receptor (NR) Functional Coactivator Assay for human Peroxisome Proliferator-activated Receptor delta (PPARd) Agonism, conducted at France lab site
# Protocol: ERF_FR_NR_COA_hPPARD is a biochemical, single-readout assay that uses extracted gene-proteins in a cell-free assay. Measurements were taken 2 hours after chemical dosing in a 384-well plate. See PPARdelta Human NHR Functional Agonist Coactivator Assay, Cerep.ERF_FR_NR_COA_hPPARD is an assay component calculated from the ERF_FR_NR_COA_hPPARD assay. It is designed to measure FRET using a type of binding reporter as detected by fluorescence intensity of GW0742 with fluorimetry technology.Data from the assay component ERF_FR_NR_COA_hPPARD was analyzed at the assay endpoint, ERF_FR_NR_COA_hPPARD, in the positive analysis fitting direction relative to DMSO as the negative control and baseline of activity. […]
# Histidine-tagged-PPARdelta (Ligand Binding Domain, 1.7 ul/ml proteins) are mixed with 50 nM biotin-tagged-C33 coactivator and 0.4 ug fluorescence acceptor (anti-histidine antibody coupled-beads) in an incubation buffer containing 20 mM Hepes/NaOH (pH 7.4), 80 mM Nacl, 0.08% Tween 20 and 0.8 mM DTT and 0.08% BSA. […] Thereafter, fluorescence donor (streptavidin coupled-beads) is added at a final concentration of 0.4 ug. Following 120 min incubation at 22C, the signal is measured at lambdaex=680 nm and lambdaem=520 and 620 nm using a microplate reader (EnVision, Perkin Elmer). The results are expressed as a percent of the control response to […] nM GW 0742. […]
row,Structure (SMILES),outcome
1,O=C(O)CCC(F)(F)C(F)(F)C(F)(F)F,inactive
2,CC(C)(Oc1ccc(C(=O)c2ccc(Cl)cc2)cc1)C(=O)O,inactive
